Screening results deposited in PubChem BioAssay by National Center for Advancing Translational Sciences (NCATS).
LT uptake inh = qHTS Assay for Anthrax Lethal Toxin Internalization. Cells, anthrax lethal toxin internalization, FRET ratio (460/530). Potency, µM (titrated, usually from 40 µM), hits mostly inhibitors. hit rate 0.67% among 70,000; further: nearly all actives have a fitted effect of over 50% in size
AmpC det inh = Promiscuous and Specific Inhibitors of AmpC Beta-Lactamase (assay with detergent); purified AmpC, nitrocefin hydrolysis with detergent; Potency, µM (top dose mostly 28.7 µM); hit rate 0.09% among 71,000; AID 584, 2007; active means well fitted curve in the direction sought with a large enough effect; inconclusive means small, poorly fitted or top-dose-only effect
Target sequence (P00811 whole entry, looked up): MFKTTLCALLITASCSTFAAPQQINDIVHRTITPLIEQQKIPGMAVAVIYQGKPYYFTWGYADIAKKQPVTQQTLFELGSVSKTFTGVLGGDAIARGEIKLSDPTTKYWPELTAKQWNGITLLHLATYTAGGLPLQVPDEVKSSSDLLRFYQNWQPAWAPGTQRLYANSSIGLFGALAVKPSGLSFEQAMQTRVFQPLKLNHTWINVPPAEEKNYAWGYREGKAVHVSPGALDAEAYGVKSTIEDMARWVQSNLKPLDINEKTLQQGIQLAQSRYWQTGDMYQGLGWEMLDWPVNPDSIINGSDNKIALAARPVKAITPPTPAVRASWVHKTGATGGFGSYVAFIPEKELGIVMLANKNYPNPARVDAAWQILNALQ
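E. coli AmpC (5.3 nM) in 20 mM phosphate pH 7.0 with 0.01% Triton X-100, preincubated 15 min RT with compound; nitrocefin (2 uL of 800 uM stock) hydrolysis followed by 480 nm absorbance every 20 s over 4 min.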
SmPrx2 inh = Schistosoma Mansoni Peroxiredoxins (Prx2); Schistosoma mansoni peroxiredoxin 2 (Prx2); S. mansoni Prx2 activity coupled to TGR/GSH (TGR is thioredoxin glutathione reductase), NADPH fluorescence loss, qHTS; Potency, µM; hit rate 0.07% among 65,000; AID 448, 2006
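Activity is read as the drop in NADPH fluorescence (365/450 nm), recorded every 30 sec for 8 min after H2O2 addition. Prx2 is coupled to TGR-driven NADPH oxidation through glutathione, in phosphate buffer pH 7.4.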
AmpC nodet inh = Promiscuous and Specific Inhibitors of AmpC Beta-Lactamase (assay without detergent); P00811; AmpC nitrocefin hydrolysis, absorbance 480 nm, no detergent; Potency, µM (doses to about 28.7 µM); hit rate 1.8% among 71,000
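AmpC, 20 mM phosphate pH 7.0; 15 min cpd preinc, RT; start with nitrocefin (800 uM stock); A480 kinetic read, 20 s intervals, 4 min. No-enzyme wells = negative control.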
Each line names hits and unclear results; the compound was inactive in the other large screens; [ ] = dose if it differs, or a comment. In the library only some 2.4% were active in any assay of this set; here they are far more common. Unless noted, the call rests on the fitted dose curve.

Cc1noc(C)c1-c1nc(N(C)C)c2ccccc2n1	none
Cc1ccc(CN2CCN(Cc3ccc(C)o3)[C@@H](C)C2)o1	none
O=C(Cn1cc2c(n1)CCCC2)Nc1ccccc1Br	AmpC nodet inh 4µM[single pt active]
C[C@@H](C(=O)Nc1ccc2ccccc2c1)[C@H]1C[C@]1(C)[C@H](NC(=O)OCc1ccccc1)c1ccccc1	LT uptake inh inconclusive, AmpC nodet inh 7.9µM
CCCC(=O)N1CCN(c2ccc(NC(=O)c3cc4ccccc4o3)cc2Cl)CC1	LT uptake inh 6.3µM
C=C(C)C(=O)OCCCCCCCCCC	LT uptake inh inconclusive (no result: SmPrx2 inh)
Cn1c(C(=O)NCCN2CCOCC2)cc2c(=O)n(C)c3ccccc3c21	none
COc1ccc(C2CC(c3ccco3)n3ncnc3N2)cc1 (stereo not given)	AmpC nodet inh 2.5µM[single pt active]
CC1(C)S[C@@H]2[C@H](NC(=O)[C@H](C(=O)O)c3ccsc3)C(=O)N2[C@H]1C(=O)O	AmpC det inh 5µM, AmpC nodet inh 4µM
COc1cccc(-c2ccc3ncnc(NCc4ccccc4)c3c2)c1	LT uptake inh inconclusive
C=CCC1(c2ccccc2)Oc2ccccc2-c2nc3cc(Cl)c(Cl)cc3nc21 (stereo not given)	none (no result: AmpC det inh, SmPrx2 inh, AmpC nodet inh)
Cc1cc(=O)n2nc(N3CCC(C(=O)NC4CCCc5ccccc54)CC3)sc2n1 (stereo not given)	none
CC(=O)OC1c2ccccc2C(=O)N1Cc1ccccc1Cl (stereo not given)	AmpC nodet inh 3.98µM[single pt active]
CCN1C[C@@]2(COC)[C@H](O)C[C@H](OC)[C@@]34[C@@H]5C[C@@]6(O)[C@H](OC(=O)c7ccccc7)[C@H]5[C@@](OC(C)=O)([C@H]([C@@H](OC)[C@H]23)[C@H]14)[C@H](O)[C@@H]6OC	LT uptake inh inconclusive
O=C(Nc1cccc2cccnc12)[C@@H]1[C@@H](C(=O)O)[C@H]2CC[C@@H]1O2	none
Cn1c(SCC(=O)NCc2ccc3c(c2)OCO3)nc2scc(-c3cccs3)c2c1=O	AmpC nodet inh 15.8µM[single pt active]
COc1cccc(C2CC(c3cccc(OC)c3)n3nc(N)nc3N2)c1 (stereo not given)	AmpC nodet inh 3.98µM[single pt active]
O=c1c(-c2ccccc2)nc2cnc(N3CCOCC3)nc2n1C1CC1	LT uptake inh inconclusive
O=C(O)C[C@H](NC(=O)CP(=O)(O)O)C(=O)O.[NH-][C@@H]1CCCC[C@@H]1[NH-].[Pt]	none
CC1CCN(C(=O)CSc2nnc(Cc3cc(=O)[nH]c(=O)[nH]3)n2-c2ccc(Cl)cc2)CC1	AmpC nodet inh 4µM[single pt active]
COc1ccccc1CNc1nc(-c2ccc(N(C)C)cc2)nc2ccccc12	LT uptake inh inconclusive
COc1ccccc1-c1nnc2sc(COc3ccc(Cl)cc3Cl)nn12	LT uptake inh 10µM
Cc1nc(N2CCOCC2)c2nc(-c3ccccc3)n(CCCN3CCOCC3)c2n1	none (no result: SmPrx2 inh)
O=C(NCCC1=CCCCC1)C1CCCN(S(=O)(=O)c2cccc3cccnc23)C1 (stereo not given)	none
C[C@@H](c1ccccc1)N1C(=O)[C@H]2[C@H]3[C@H](O)[C@H](O)C/C(=N/NC(=O)OCc4ccccc4)[C@H]3CC[C@@H]2C1=O	none (no result: AmpC det inh, SmPrx2 inh, AmpC nodet inh)
O=C(Nc1cnn(Cc2ccc(Cl)cc2Cl)c1)c1noc2c1CCCC2	LT uptake inh inconclusive, AmpC nodet inh 3.98µM[single pt active]
O=C(CSc1nnc(COc2ccc(Cl)cc2)o1)N1CCN(c2ccccc2)CC1	LT uptake inh inconclusive
COc1ccc(OC)c(C2OCCC=CC2C)c1 (stereo not given)	none (no result: AmpC det inh, SmPrx2 inh, AmpC nodet inh)
CCC(c1nnnn1Cc1ccco1)N(CCc1ccccc1)Cc1cc2cc(C)ccc2[nH]c1=O (stereo not given)	none
COc1ccc(C(=O)N2CCC[C@@]3(CCN(c4cccc(-c5ccccc5)c4)C3)C2)cc1	none
COc1cccc(-c2ccc3ncnc(NCc4ccc(OC)cc4OC)c3c2)c1	LT uptake inh inconclusive, AmpC det inh 13µM, AmpC nodet inh 7.9µM
CCOC(=O)C1Cn2c(nc3c(c2=O)C2(CCCC2)Cc2ccccc2-3)S1 (stereo not given)	LT uptake inh inconclusive (no result: SmPrx2 inh)
CC(=O)N[C@@H](c1ccccc1)[C@]1(C)C[C@H]1[C@@H](C)C(=O)Nc1ccc2ccccc2c1	none
Cn1c(C(=O)NCCN2CCN(c3ccccc3F)CC2)cc2c(=O)n(C)c3ccccc3c21	AmpC nodet inh 3.98µM[single pt active]
COC(=O)CN(c1ccc(C(C)C)cc1)S(=O)(=O)c1c(C)[nH]c(=O)[nH]c1=O	AmpC nodet inh 3.98µM[single pt active]
COc1ccc(CNc2ncnc3ccc(-c4ccc(C(=O)N(C)C)cc4)cc23)c(OC)c1	LT uptake inh inconclusive
O=C(Oc1ccccc1)N1CCC[C@@]2(CCN(c3ccccc3)C2)C1	none
CCOC(=O)N1CCN(c2c(NCCc3ccc(OC)c(OC)c3)c(=O)c2=O)CC1	AmpC nodet inh 4µM[single pt active]
O=C(Nc1nc(-c2ccccn2)cs1)c1ccc(Cl)s1	LT uptake inh 6.3µM
